Assay results reported in paper PMC7826789 (International Journal of Molecular Sciences, 2021).

Key:
Conditions in all cases: Compound Concentration (nM):1000
AAK1 = system: AAK1
[1] = system: ABL1(E255K)-phosphorylated
[2] = system: ABL1(F317I)-nonphosphorylated
[3] = system: ABL1(F317I)-phosphorylated
[4] = system: ABL1(F317L)-nonphosphorylated
[5] = system: ABL1(F317L)-phosphorylated
[6] = system: ABL1(H396P)-nonphosphorylated
[7] = system: ABL1(H396P)-phosphorylated
[8] = system: ABL1(M351T)-phosphorylated
[9] = system: ABL1(Q252H)-nonphosphorylated
[10] = system: ABL1(Q252H)-phosphorylated
[11] = system: ABL1(T315I)-nonphosphorylated
[12] = system: ABL1(T315I)-phosphorylated
[13] = system: ABL1(Y253F)-phosphorylated
ABL1-nonphosphorylated = system: ABL1-nonphosphorylated
ABL1-phosphorylated = system: ABL1-phosphorylated
ABL2 = system: ABL2
ACVR1B = system: ACVR1B
ACVR1 = system: ACVR1
ACVR2A = system: ACVR2A
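Further: KINOMEscan scanMAX binding as percent activity remaining versus control; lower means stronger binding.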

SMILES | Percent Control (AAK1) | Percent Control [1] | Percent Control [2] | Percent Control [3] | Percent Control [4] | Percent Control [5] | Percent Control [6] | Percent Control [7] | Percent Control [8] | Percent Control [9] | Percent Control [10] | Percent Control [11] | Percent Control [12] | Percent Control [13] | Percent Control (ABL1-nonphosphorylated) | Percent Control (ABL1-phosphorylated) | Percent Control (ABL2) | Percent Control (ACVR1B) | Percent Control (ACVR1) | Percent Control (ACVR2A)
NS(=O)(=O)c1ccc(Nc2ncc(-c3ccccc3)o2)cc1 [GW572399X] | 94% | 81% | 99% | 87% | 86% | 100% | 35% | 87% | 83% | 78% | 100% | 100% | 89% | 100% | 81% | 87% | 88% | 100% | 100% | 100%
CCS(=O)(=O)c1ccc(OC)c(Nc2ncc(-c3cccc(OC)c3)o2)c1 [GW580509X] | 100% | 5% | 90% | 40% | 45% | 6.2% | 1.4% | 7.9% | 6.5% | 6.8% | 3.2% | 100% | 97% | 8% | 16% | 9.4% | 26% | 100% | 27% | 100%
COc1cc(N2CCN(C(C)C)CC2)ccc1Nc1nc(Nc2ccc(F)cc2C(=O)NC[C@@H](O)CO)c2cc[nH]c2n1 [GSK1392956A] | 64% | 100% | 100% | 87% | 95% | 49% | 97% | 100% | 97% | 100% | 100% | 100% | 100% | 100% | 100% | 100% | 100% | 100% | 100% | 100%
COc1cccc(-c2c[nH]c3c(N/N=C/c4ccncc4)ncnc23)c1 [GW814408X] | 69% | 0.7% | 100% | 66% | 61% | 19% | 0% | 0.2% | 0.3% | 0% | 1.1% | 50% | 48% | 0.5% | 1.2% | 0.3% | 11% | 42% | 17% | 75%
C[C@@H](Oc1cc(-n2cnc3ccc(OC4CCN(C)CC4)cc32)sc1C(N)=O)c1ccccc1Cl [GSK579289A] | 62% | 44% | 52% | 87% | 100% | 78% | 43% | 56% | 80% | 46% | 67% | 61% | 75% | 60% | 60% | 48% | 83% | 81% | 85% | 57%
COc1cccc(-n2ncc3c(N/N=C/c4ccncc4)ncnc32)c1 [GW784752X] | 85% | 1.5% | 100% | 78% | 98% | 24% | 0% | 1.5% | 0% | 0% | 1.7% | 59% | 27% | 1.6% | 7% | 1.8% | 54% | 54% | 5.4% | 81%
COc1ccccc1-c1cc(/C=C2\C(=O)Nc3ncc(Br)cc32)cc(Br)c1O [GW442130X] | 87% | 83% | 100% | 100% | 100% | 100% | 48% | 85% | 100% | 94% | 86% | 87% | 100% | 88% | 84% | 77% | 100% | 95% | 100% | 100%
NS(=O)(=O)c1ccc(N/N=C2\C(=O)Nc3ccc(-c4cnco4)cc32)cc1 [GW276655] | 14% | 63% | 69% | 59% | 75% | 74% | 58% | 83% | 92% | 85% | 70% | 67% | 70% | 69% | 84% | 74% | 98% | 100% | 66% | 90%
COc1cc2ncn(-c3cc(O[C@H](C)c4ccccc4Cl)c(C(N)=O)s3)c2cc1OC [GSK237701A] | 29% | 81% | 100% | 86% | 92% | 71% | 20% | 78% | 56% | 46% | 76% | 51% | 39% | 83% | 59% | 81% | 73% | 100% | 100% | 100%
COc1cc(/C=N/Nc2ncnc3[nH]ncc23)ccc1O [GW578748X] | 34% | 0.8% | 100% | 37% | 56% | 23% | 0% | 1.3% | 0% | 0% | 1.6% | 79% | 24% | 1.1% | 3.1% | 1.2% | 68% | 100% | 83% | 50%
COc1ccc2cc(-c3c(-c4ccncc4)nc(-c4ccc(S(C)(=O)=O)cc4C)n3C)ccc2c1 [SB-633825] | 83% | 80% | 100% | 65% | 83% | 74% | 58% | 78% | 81% | 63% | 83% | 53% | 54% | 86% | 66% | 75% | 62% | 19% | 60% | 100%
